Binding signal data for one sequence are collected here from PMC7862700, “An all-to-all approach to the identification of sequence-specific readers for epigenetic DNA modifications on cytosine”.

Holding throughout (assay): DAPPL (digital affinity profiling via proximity ligation, sequencing); 10 mM Tris-HCl pH 7.5, 50 mM NaCl, 1 mM DTT, 4% glycerol, room temperature, 30 min; GST-TFs on glutathione beads, 16-mer random dsDNA library, 0.1% formaldehyde crosslink after washing; high values mean tight binding
Holding throughout (details): protein: recombinant; tags: N-terminal GST; dsDNA, one strand shown

One experiment deals with T1, FLI1 (Homo sapiens, UniProt Q01543 1-452).
T1 sequence: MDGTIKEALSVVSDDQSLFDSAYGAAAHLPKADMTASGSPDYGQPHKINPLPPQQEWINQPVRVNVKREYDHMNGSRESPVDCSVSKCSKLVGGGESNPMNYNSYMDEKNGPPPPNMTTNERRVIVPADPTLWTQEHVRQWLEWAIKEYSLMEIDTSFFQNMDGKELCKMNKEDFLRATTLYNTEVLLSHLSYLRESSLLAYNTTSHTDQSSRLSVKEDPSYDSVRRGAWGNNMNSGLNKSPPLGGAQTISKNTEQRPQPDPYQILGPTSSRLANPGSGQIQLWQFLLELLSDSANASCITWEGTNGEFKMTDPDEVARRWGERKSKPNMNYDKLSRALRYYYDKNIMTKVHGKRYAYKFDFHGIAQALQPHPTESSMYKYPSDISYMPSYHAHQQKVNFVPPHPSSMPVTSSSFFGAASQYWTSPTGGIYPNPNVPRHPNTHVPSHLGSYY
The method in brief: (§1)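 Each value of binding signal is a hexamer's read frequency for a factor divided by the same hexamer's frequency in the tag-only sample. Barcoded, bead-captured GST fusions of human transcription factors made in yeast were pooled with that sample and incubated with 200 nmole of a random double-stranded 16-mer DNA library in Tris/NaCl/DTT/glycerol buffer at room temperature for 30 min. Washing, 0.1% formaldehyde crosslinking, proximity ligation, PCR and Illumina NextSeq500 sequencing followed.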

The next experiment addresses T2, ELK1 (Homo sapiens, UniProt P19419 1-428).
T2 sequence: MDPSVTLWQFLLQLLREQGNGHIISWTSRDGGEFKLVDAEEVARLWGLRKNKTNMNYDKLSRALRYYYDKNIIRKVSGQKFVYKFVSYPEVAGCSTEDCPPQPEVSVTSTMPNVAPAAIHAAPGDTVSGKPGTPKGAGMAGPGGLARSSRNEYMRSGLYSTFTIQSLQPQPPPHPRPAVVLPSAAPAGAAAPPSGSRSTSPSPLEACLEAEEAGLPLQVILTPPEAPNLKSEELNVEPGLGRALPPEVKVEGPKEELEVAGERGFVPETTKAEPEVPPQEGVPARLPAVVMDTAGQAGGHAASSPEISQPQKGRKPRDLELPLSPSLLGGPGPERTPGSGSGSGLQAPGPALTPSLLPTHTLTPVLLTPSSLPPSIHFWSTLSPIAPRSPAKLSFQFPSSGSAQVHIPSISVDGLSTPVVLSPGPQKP
The method in brief:
as §1

The next experiment has as its target T3, GABPA (Homo sapiens, UniProt Q06546 1-454).
T3 sequence: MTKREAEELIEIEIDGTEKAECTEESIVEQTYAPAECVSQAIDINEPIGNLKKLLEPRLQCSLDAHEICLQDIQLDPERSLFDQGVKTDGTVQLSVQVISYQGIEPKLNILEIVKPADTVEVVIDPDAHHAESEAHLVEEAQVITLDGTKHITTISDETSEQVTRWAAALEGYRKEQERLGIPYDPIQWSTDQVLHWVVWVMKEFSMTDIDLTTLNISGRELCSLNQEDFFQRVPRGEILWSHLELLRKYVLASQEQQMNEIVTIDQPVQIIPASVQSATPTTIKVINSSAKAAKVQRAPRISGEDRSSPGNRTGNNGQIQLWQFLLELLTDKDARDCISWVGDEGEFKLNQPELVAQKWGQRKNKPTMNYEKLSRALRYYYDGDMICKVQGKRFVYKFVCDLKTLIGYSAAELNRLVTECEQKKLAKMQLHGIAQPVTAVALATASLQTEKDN
The method in brief: as §1

In the next experiment the target is T4, ERG (Homo sapiens, UniProt P11308 1-479).
T4 sequence: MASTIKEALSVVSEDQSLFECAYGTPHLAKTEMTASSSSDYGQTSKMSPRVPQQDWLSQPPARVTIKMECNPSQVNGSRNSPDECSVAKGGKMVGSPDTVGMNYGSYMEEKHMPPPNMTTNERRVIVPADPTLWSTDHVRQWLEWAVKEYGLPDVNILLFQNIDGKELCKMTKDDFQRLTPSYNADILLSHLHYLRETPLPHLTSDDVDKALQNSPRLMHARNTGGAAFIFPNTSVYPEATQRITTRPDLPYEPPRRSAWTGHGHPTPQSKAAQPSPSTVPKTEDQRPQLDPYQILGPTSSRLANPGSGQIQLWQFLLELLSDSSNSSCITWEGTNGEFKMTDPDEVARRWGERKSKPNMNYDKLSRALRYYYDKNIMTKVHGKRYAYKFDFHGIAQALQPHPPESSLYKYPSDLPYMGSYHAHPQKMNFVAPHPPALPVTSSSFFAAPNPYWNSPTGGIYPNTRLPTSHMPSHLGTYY
A digest of the protocol:
as §1

For another experiment, the target named is ELF1 (Homo sapiens, UniProt P32519 1-619). The method in brief: as §1
Another experiment deals with T5, EHF (Homo sapiens, UniProt Q9NZC4 1-300).
T5 sequence: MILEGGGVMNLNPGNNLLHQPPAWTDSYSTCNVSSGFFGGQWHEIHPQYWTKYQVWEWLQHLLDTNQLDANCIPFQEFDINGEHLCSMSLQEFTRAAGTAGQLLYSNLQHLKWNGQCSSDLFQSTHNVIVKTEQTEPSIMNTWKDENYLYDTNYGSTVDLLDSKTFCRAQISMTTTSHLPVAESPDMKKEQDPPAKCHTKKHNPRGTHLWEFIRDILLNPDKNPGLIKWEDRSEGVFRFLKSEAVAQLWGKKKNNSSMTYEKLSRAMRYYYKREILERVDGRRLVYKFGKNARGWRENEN
A digest of the protocol: as §1

For a further experiment, the target named is SPI1 (Homo sapiens, UniProt P17947 1-270). The method in brief: as §1
In a further experiment the target is SPIB (Homo sapiens, UniProt Q01892 1-262). The method in brief:
as §1

The target in another experiment is T6, ELK3 (Homo sapiens, UniProt P41970 1-407).
T6 sequence: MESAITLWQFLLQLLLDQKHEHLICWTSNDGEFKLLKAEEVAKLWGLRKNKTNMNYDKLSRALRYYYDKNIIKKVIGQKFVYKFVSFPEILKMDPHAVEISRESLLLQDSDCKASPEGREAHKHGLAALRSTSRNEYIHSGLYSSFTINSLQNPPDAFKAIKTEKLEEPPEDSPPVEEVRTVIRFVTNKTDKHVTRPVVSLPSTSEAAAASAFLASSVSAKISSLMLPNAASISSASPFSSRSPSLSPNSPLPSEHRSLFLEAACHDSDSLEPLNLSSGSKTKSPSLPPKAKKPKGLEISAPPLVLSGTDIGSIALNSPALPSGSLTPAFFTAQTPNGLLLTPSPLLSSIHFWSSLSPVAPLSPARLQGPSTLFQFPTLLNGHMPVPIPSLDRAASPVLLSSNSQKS
The method in brief:
as §1

The next experiment deals with T7, FEV (Homo sapiens, UniProt Q99581 1-238).
T7 sequence: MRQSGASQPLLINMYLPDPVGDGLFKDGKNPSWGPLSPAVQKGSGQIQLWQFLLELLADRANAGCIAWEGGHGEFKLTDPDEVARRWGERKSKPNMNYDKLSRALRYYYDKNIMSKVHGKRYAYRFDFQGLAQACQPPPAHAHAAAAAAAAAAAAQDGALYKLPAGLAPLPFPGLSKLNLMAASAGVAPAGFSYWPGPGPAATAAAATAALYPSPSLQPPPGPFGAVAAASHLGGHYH
A digest of the protocol:
as §1

Another experiment concerns the target ETV5 (Homo sapiens, UniProt P41161 1-510). A digest of the protocol:
as §1

The target in another experiment is T8, SPIC (Homo sapiens, UniProt Q8N5J4 1-248).
T8 sequence: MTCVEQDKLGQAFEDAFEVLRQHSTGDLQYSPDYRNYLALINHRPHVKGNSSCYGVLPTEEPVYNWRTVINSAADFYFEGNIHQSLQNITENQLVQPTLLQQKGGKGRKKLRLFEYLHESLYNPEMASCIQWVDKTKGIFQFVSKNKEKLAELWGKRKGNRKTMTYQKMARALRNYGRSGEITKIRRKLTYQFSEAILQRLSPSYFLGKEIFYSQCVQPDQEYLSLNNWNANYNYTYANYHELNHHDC
A digest of the protocol:
as §1

The next experiment deals with ELF4 (Homo sapiens, UniProt Q99607 1-663). A digest of the protocol:
as §1

A further experiment concerns the target T9, ELK4 (Homo sapiens, UniProt P28324-2 1-405).
T9 sequence: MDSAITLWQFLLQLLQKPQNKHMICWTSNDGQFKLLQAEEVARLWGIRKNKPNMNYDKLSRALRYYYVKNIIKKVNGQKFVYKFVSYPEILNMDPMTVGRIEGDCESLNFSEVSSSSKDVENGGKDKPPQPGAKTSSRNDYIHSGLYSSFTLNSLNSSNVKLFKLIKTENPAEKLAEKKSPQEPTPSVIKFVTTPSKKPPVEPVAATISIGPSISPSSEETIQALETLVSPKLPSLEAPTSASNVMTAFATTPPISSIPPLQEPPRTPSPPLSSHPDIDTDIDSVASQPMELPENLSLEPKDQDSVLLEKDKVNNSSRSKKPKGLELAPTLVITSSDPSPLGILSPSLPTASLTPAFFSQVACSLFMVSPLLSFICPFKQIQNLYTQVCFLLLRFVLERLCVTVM
A digest of the protocol: as §1

Another experiment deals with T10, ETV2 (Homo sapiens, UniProt O00321 1-342).
T10 sequence: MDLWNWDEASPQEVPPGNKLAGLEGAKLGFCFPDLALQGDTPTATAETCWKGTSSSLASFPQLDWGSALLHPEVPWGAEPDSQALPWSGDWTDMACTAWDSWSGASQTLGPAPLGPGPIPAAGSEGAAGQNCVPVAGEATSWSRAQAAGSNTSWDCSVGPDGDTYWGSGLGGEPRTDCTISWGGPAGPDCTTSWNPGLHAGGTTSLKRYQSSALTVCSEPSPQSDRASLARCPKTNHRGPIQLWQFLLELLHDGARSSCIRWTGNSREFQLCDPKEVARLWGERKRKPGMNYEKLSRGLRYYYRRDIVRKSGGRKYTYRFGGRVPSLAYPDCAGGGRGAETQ
The method in brief: as §1

For the next experiment, the target named is T11, ELF3 (Homo sapiens, UniProt P78545 1-371).
T11 sequence: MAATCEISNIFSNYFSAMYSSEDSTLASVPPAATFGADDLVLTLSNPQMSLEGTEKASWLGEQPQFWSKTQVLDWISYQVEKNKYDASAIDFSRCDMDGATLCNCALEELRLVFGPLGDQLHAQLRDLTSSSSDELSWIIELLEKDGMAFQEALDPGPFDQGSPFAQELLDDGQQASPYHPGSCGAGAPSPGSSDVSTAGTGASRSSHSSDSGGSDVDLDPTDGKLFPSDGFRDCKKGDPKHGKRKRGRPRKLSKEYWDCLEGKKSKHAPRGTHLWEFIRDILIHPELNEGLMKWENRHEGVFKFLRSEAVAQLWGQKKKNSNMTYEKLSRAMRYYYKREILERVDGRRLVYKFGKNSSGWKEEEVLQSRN
A digest of the protocol: as §1

The target in the next experiment is ETV1 (Homo sapiens, UniProt P50549 1-477). The method in brief:
as §1

Sequence of ELF4 (Q99607 whole entry): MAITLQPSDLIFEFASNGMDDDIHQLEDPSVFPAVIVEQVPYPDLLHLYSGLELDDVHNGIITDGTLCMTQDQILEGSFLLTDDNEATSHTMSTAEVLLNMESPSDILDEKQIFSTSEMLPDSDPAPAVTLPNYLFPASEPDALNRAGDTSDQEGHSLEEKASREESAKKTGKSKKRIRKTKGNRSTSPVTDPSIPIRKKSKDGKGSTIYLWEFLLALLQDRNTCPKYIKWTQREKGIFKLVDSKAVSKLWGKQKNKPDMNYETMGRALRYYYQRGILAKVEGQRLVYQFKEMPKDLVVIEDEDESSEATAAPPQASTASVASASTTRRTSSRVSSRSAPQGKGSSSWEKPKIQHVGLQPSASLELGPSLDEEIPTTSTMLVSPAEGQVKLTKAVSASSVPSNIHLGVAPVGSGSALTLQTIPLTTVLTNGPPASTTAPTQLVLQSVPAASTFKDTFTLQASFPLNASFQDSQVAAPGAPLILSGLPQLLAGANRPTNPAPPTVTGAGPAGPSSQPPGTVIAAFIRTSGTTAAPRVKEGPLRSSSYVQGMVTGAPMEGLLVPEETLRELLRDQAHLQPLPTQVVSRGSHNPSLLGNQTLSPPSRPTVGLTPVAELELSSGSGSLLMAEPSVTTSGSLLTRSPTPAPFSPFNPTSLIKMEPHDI
Sequence of ETV5 (P41161 whole entry): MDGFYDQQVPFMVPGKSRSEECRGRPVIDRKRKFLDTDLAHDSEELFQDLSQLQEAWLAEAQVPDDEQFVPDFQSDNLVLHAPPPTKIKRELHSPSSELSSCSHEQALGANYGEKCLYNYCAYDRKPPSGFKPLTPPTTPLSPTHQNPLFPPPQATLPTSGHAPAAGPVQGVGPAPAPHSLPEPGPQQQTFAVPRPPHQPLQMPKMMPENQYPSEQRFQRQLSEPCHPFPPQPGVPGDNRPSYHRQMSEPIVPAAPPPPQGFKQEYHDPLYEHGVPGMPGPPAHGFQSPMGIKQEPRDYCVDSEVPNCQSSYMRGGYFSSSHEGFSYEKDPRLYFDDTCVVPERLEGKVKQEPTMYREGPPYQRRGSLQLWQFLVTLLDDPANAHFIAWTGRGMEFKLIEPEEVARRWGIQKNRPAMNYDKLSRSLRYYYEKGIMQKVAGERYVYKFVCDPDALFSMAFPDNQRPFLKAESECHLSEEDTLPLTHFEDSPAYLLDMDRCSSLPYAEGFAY
Sequence of SPIB (Q01892 whole entry): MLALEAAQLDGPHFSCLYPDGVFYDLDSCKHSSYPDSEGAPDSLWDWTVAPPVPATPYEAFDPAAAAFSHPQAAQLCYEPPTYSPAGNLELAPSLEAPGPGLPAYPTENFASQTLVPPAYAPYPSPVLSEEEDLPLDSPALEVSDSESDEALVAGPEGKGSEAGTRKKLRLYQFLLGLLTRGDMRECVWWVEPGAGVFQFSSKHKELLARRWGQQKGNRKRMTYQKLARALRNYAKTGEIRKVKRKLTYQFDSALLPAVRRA
Sequence of ELF1 (P32519 whole entry): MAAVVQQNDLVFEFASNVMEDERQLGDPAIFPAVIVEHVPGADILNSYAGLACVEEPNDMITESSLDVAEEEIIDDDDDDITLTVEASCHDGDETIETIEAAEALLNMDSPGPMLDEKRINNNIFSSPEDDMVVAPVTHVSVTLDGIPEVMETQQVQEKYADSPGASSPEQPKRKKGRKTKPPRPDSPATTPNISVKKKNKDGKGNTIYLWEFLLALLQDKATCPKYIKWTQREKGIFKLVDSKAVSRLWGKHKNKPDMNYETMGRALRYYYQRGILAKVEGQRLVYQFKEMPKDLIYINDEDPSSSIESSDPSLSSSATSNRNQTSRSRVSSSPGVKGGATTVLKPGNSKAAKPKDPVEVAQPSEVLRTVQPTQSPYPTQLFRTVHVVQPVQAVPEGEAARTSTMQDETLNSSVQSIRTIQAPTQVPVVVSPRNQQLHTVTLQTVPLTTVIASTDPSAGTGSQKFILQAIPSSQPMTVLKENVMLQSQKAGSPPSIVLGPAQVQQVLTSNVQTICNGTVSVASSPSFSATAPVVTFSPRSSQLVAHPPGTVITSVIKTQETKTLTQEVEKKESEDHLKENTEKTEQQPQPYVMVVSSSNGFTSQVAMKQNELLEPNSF
Sequence of ETV1 (P50549 whole entry): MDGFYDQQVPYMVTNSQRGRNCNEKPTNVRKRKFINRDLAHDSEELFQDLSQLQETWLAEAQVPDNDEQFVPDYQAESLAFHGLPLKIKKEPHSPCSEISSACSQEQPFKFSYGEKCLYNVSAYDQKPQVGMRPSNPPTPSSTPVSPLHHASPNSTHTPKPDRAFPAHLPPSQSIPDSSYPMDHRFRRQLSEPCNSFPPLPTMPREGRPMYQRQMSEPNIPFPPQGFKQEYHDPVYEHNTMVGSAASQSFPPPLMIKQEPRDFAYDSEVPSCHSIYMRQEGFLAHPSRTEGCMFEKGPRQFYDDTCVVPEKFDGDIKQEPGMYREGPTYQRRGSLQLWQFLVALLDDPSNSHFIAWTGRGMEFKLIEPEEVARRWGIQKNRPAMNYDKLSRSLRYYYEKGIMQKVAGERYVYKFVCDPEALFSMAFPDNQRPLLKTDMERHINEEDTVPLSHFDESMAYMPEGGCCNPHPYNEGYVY

Turning to ACAACA, the binding signal in the experiment with FLI1 is 1.22 fold enrichment (6-mer frequency, TF over GST control); in the experiment with ELK1 it was 1.24 fold enrichment (6-mer frequency, TF over GST control); with GABPA it was 1.23 fold enrichment (6-mer frequency, TF over GST control); with ERG it was 1.2 fold enrichment (6-mer frequency, TF over GST control); in the experiment with ELF1 it was 1.29 fold enrichment (6-mer frequency, TF over GST control); in the experiment with EHF, 1.24 fold enrichment (6-mer frequency, TF over GST control). For the same sequence, the binding signal with SPI1 is 1.18 fold enrichment (6-mer frequency, TF over GST control); in the experiment with SPIB, 1.19 fold enrichment (6-mer frequency, TF over GST control); with ELK3 it was 1.19 fold enrichment (6-mer frequency, TF over GST control); with FEV, 1.2 fold enrichment (6-mer frequency, TF over GST control); in the experiment with ETV5, 1.16 fold enrichment (6-mer frequency, TF over GST control); in the experiment with SPIC it was 1.13 fold enrichment (6-mer frequency, TF over GST control). Moreover, the binding signal was 1.19 fold enrichment (6-mer frequency, TF over GST control) in the experiment with ELF4; 1.14 fold enrichment (6-mer frequency, TF over GST control) with ELK4; 1.28 fold enrichment (6-mer frequency, TF over GST control) with ETV2; 1.32 fold enrichment (6-mer frequency, TF over GST control) with ELF3; 1.23 fold enrichment (6-mer frequency, TF over GST control) with ETV1.
